In PubChem BioAssay AID739 (SRMLSC, 2007):
The whole screen tested about 98,000 compounds, of which about 880 (0.9%) were called active. No stated cut-off is given here; in the data, active means inhibition above about 30%; inactive means the rest. For the sample, actives were picked, then their nearest neighbours and some compounds at random.

Test: phenotypic screen on post-Golgi transport, primary screen (AID 739);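 further: yeast cells grown in 1536-well plates; yeast grown about 18 h at 30C before absorbance read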
Conditions: post-Golgi transport phenotypic cell assay; at 10 µM; active compounds read high

inhibition, inactive:
Cc1nn(C)c(Oc2ccc(Cl)cc2)c1C=O -3.55%
O=C(Nc1cccc(Cl)c1)Nc1nnc(-c2ccccc2)o1 -5.96%
CCOc1ccc(N(CC(=O)NC2CCCCCC2)S(=O)(=O)c2c(C)[nH]c(=O)[nH]c2=O)cc1 -2.87%
COc1ccc(N2CCN(Cc3cc(=O)oc4ccc5ccccc5c34)CC2)cc1 14.4%
CC(C)C(NS(=O)(=O)c1cccs1)C(=O)Nc1nc(C(C)(C)C)cs1 (configuration not stated) 7.03%
CC(C)Cc1oc(C(=O)O)cc1CN -3.35%
c1ccc(-c2[nH]ncc2-c2nc3ccccc3[nH]2)cc1 11%
COC(=O)c1ccc(CSc2nncn2C)cc1 1.45%
CC(CCc1ccccc1)NC(=O)c1ccc(Br)o1 (configuration not stated) 2.83%
CCOc1ccc(OCC)c(NC(=O)CN(C)S(=O)(=O)c2cccc3nsnc23)c1 1.42%
CCN(CC(=O)NC1CCS(=O)(=O)C1)c1nc(-c2cccnc2)nc2ccccc12 (configuration not stated) 3.37%
CCCc1ccc(OCC(=O)NNC(=S)NC(=O)c2ccco2)cc1 27.3%
CCC(=O)Nc1cccc(NC(=O)c2cccnc2)c1 -2.1%
Cc1cc(NC(=O)/C=C/C(=O)N(c2ccccc2C)C(C(=O)NC2CCCC2)c2ccc(F)cc2)no1 (configuration not stated) 0.32%
Cc1ccc(SCC(=O)c2sc(-c3ccccc3)nc2C)cc1 -0.4%
NC(=O)N1CCCC1C(=O)Nc1ccc(Cl)c(Cl)c1 (configuration not stated) -3.91%
OC(COc1cccc2ccccc12)CN1CCN(c2ccccn2)CC1 (configuration not stated) 3.42%
Cc1ccc(S(=O)(=O)NCC(=O)N(CC(=O)NC(C)(C)C)Cc2cccs2)cc1 -2.77%
OC(COc1cccc(OCC(O)CN2CCCC2)c1)CN1CCCC1 (configuration not stated) -2.18%
CC(=O)Nc1ccccc1C(=O)C(=O)Nc1ccc(F)cc1 -1%
COc1ccc(C2CC(=O)Nc3cc(C)c(C)cc32)c(OC)c1OC (configuration not stated) 11.7%
COC(=O)c1ccccc1OCC(=O)N1CCN(c2ccc(Cl)cc2)CC1 5.12%
CC(C)c1nc(N2CCOCC2)c(C#N)c2c1COC(C)(C)C2 -8.94%
O=C(NC1CCN(Cc2ccccc2)CC1)c1ccccc1F 1.69%
CCOc1cccc(NC(=O)C2CCCN(S(=O)(=O)c3ccc(OC)cc3)C2)c1 (configuration not stated) -5.63%
Cc1nc2cc(NC(=O)CSc3nc4c(C)cccc4cc3C#N)ccc2s1 -0.17%
Cc1c(CCO)c(=O)n(-c2ccccc2)n1S(=O)(=O)c1ccc(F)cc1 -6.46%
COc1cc(OC)c(/C=N/NC(=O)c2ccc([N+](=O)[O-])cc2)cc1Br -4.41%
CCOC(=O)N1CCC(Nc2c(NCCCN3CCN(CC)CC3)c(=O)c2=O)CC1 -3.44%
O=C(Nc1ccccc1)OCc1cc(-c2ccc(Cl)cc2)on1 -5.71%
Cc1nc2ccc(NC(=O)C(F)(F)F)cc2o1 -13.7%
COc1cccc(NC(=O)Cc2ccc(C)cc2)c1 24.4%
COC(=O)Cc1cc(=O)oc2c(C)c(O)ccc12 -6.64%
CC(C)C(=O)OCC(=O)Nc1ccc2c(c1)CCC2 7.4%
Cc1nn(CC(=O)Nc2nc3ccccc3s2)c(C)c1[N+](=O)[O-] -1.92%
O=C1c2ccccc2C(=O)N1CCC(c1ccccc1)c1ccco1 (configuration not stated) -1.67%
C=CCCC(=O)Nc1nc(C)c(-c2csc(Nc3ccc(Cl)cc3)n2)s1 12.8%
CCNCc1cc2cc(C)ccc2[nH]c1=O 6.62%
CCOC(=O)c1cc2c(ccn2C)n1CC(=O)N1CCC(C)CC1 1.25%
CC(=O)Nc1cc(C(=O)O)ccc1S(=O)(=O)c1ccc(Cl)cc1 -1.65%
O=c1c2ccccc2oc2nc3n(c(=O)c12)CCCS3 5.66%
O=C(NC1CCCCC1)C1CCCN(S(=O)(=O)c2cccs2)C1 (configuration not stated) -9.88%
CCc1nc2oc3ccccc3c(=O)c2c(=O)n1Cc1ccc(OC)cc1 8.05%
O=C(Nc1nnc(CCOCCOCCc2nnc(NC(=O)c3ccco3)s2)s1)c1ccco1 -30.3%
Cn1cc(S(=O)(=O)N2CCC(Cc3ccccc3)CC2)c(=O)n(C)c1=O 7.01%
C=C(C)COc1ccc(-c2n[nH]c(C)c2-c2ccccc2OC)c(O)c1 -7.36%
Cc1ccc(CNC(=O)c2ccccc2CCc2ccccc2)cc1 -2.21%
CCOc1cccc(C(=O)Nc2cnn(Cc3ccccc3)c2)c1 7.09%
CCOc1ccc(C(=O)NCCCN2CCCC2=O)cc1 11.5%
O=C(COc1ccccc1F)NC1CC1 15.2%
O=C(NCc1ccccc1)C1CCCN(S(=O)(=O)c2cccs2)C1 (configuration not stated) 0%
Cc1cc(C)c([N+](=O)[O-])cc1-c1ccc(/C=N/NC(=O)c2nonc2N)o1 -6.17%
COCCNS(=O)(=O)c1cc(Br)ccc1OC 8.12%
Cc1n[nH]c(=O)n1-c1ccc(Oc2ccccc2)cc1 -19.2%
CC1CCN(CC(=O)c2c[nH]c3ccccc23)CC1 0%
CCCCCCC(=O)Nc1nc(C)c(-c2csc(Nc3cccc(OC)c3)n2)s1 -3.09%
Cc1cc(C)cc(OCC(=O)Nc2nc3ccc([N+](=O)[O-])cc3s2)c1 -4.35%
COc1ccc(-c2ccc(Nc3ccc(S(=O)(=O)N4CCCC4)cc3)nn2)cc1OC 1.55%
CC1=CC(C)(C)N(C(=O)CSc2nccn2C)c2cc(C)ccc21 5.13%
CS(=O)(=O)N(CC(=O)N1CCN(Cc2ccc3c(c2)OCO3)CC1)c1ccc2c(c1)OCO2 6.95%
COc1cc(OC)c(NC(=O)c2ccc(Br)o2)cc1Cl 6.31%
Cc1ccc(-c2nc3ccccc3[nH]2)cc1N 0.67%
CC1(C)CCCC2=C1CC1C(=O)N(c3ccccc3)C(=O)C1C2 (configuration not stated) -1.13%
O=C1N=C2SCCN2/C1=C\c1c(Cl)cccc1Cl -3.72%
Cc1ccccc1/[N+]([O-])=C/c1ccncc1 -1.29%
Cc1cc(C(=O)Nc2ccccc2N2CCOCC2)c2ccccc2n1 -2.05%
CCCC(=O)Nc1ccc(Cl)c(NC(=O)c2ccc(Br)o2)c1 0.4%
COC(=O)C1C(=O)NCC1c1ccc(C)cc1 (configuration not stated) -3.77%
CC(=O)c1cc(NC(=O)c2ccccc2)c(=O)oc1/C=C/N(C)C -1.13%
Cc1ccc(/C=N/NC(=O)C(NC(=O)c2ccccc2)c2n[nH]c(=O)c3ccccc23)cc1 (configuration not stated) 0.64%
COc1ccc2ccccc2c1CNCc1ccccn1 0.33%
COc1ccc(CC(=O)Nc2ccc(-c3nnc(-c4ccc(C)cc4)o3)cc2)cc1 5.17%
Cc1cc2cc3c(cc2nc1SCC(=O)Nc1c(C)cccc1C)CCC3 -0.36%
Cc1ccc(SCC(=O)Nc2ncc(C)s2)cc1 -7.09%
Fc1ccc(N2N=C(c3cccs3)CC2c2ccco2)c(F)c1 (configuration not stated) 8.56%
COC(=O)c1ccc(Cc2ccccc2)o1 8.24%
CCC(=O)NC(Nc1cc(C)ccn1)(C(F)(F)F)C(F)(F)F 6.28%
COC(=O)C1CCN(CC(N)=O)CC1 0%
COc1ccc(C(=O)Nc2ncc3c(n2)-c2ccccc2CC3)cc1 16.5%

inhibition, active:
CC(CNC(=O)c1ccc(Br)o1)NC(=O)c1ccc(Br)o1 (configuration not stated) 36.5%
COc1cc(Cl)c(S(=O)(=O)N2CCN(Cc3ccc4c(c3)OCO4)CC2)cc1Cl 38.9%
O=C(Nc1ccccc1)c1nnsc1S(=O)(=O)c1ccc(Cl)cc1 76.3%
O=C(COc1ccc(Br)cc1F)NC1CCN(Cc2ccccc2)CC1 95.3%
COC(=O)c1ccc(CSc2nnc(NC(C)C)s2)cc1 36.2%
COc1cccc(NC(=O)C2CCCN2C(=O)OCc2ccccc2)c1 (configuration not stated) 32%
CCn1c(/C=C/c2ccc([N+](=O)[O-])o2)nc2ccccc2c1=O 76.6%
O=c1c2ccccc2oc2nc(C3CCCCC3)n(Cc3ccco3)c(=O)c12 68.9%
O=C(Nc1ccc2ccccc2c1)Nc1ccc2snnc2c1 96.1%
COc1cccc(-c2cc3nc4c(c(N5CCC6(CC5)OCCO6)n3n2)CCCC4)c1 45.5%
FC(F)(F)COc1nc(N2CCCCC2)nc(N2CCNCC2)n1 33.5%
Cc1cc([N+](=O)[O-])c(-c2ccc(/C=N/n3cnnc3)o2)cc1Cl 99.8%
CC(NC(=O)CSc1nc2c(cc1C#N)CN(C)CC2)c1ccccc1 (configuration not stated) 60.2%
CCOc1cccc(C(=O)Nc2cccnc2)c1 31%
CC1CC2=C(CC1/C=N/NC(N)=S)C(C)(C)CCC2 (configuration not stated) 100%
COc1ccc(NC(=O)/C(Cl)=C(/Cl)S(=O)Cc2ccc(C)cc2)cn1 (configuration not stated) 107%
c1ccc2[nH]c(-c3nc4ccccc4[nH]3)nc2c1 30.1%
Cc1cc(-c2ccc(/C=N/n3cnnc3)o2)c([N+](=O)[O-])cc1C 59.7%
